Results reported in the supplement of paper PMC4840960.
A number with no mark means an inactive call.

These compounds were tested on E18 rat cortical neuron-glia co-culture (assay: myelination (MBP fiber length per Olig2+ nucleus), % of 1 µM DAPT response (DMSO = 0) (% of DAPT); higher = more myelination, active = 50 or more). Settings: 1 µM; treatment time: 8 days (DIV5-DIV13).
Procedure, shortened: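 Four 10X fields in each of duplicate wells were analysed after cultures were fixed in 4 % paraformaldehyde and immunostained for MBP and Olig2, with DAPI as the nuclear counterstain. The cultures were papain-dissociated primary E18 rat cortical co-cultures at 20,000 cells/well on poly-d-lysine/laminin 96-well plates, dosed with library compounds at 1 or 5 µM in myelination medium from DIV5 to DIV13. The myelination readout was continuous straight MBP fiber length per Olig2+ nucleus, with 0.1 % DMSO set to 0 and a 1 µM positive control set to 100.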

SMILES | myelination
C[C@@H]1C[C@H]2[C@@H]3CCC4=CC(=O)C=C[C@]4(C)[C@@]3(F)[C@@H](O)C[C@]2(C)[C@H]1C(=O)CO [Desoximetasone] | 7.66
CN(C)[C@@H]1C(O)=C(C(=O)NCN2CCCC2)C(=O)[C@@]2(O)C(O)=C3C(=O)c4c(O)cccc4[C@@](C)(O)[C@H]3C[C@@H]12 [Rolitetracycline] | -9.77
NC[C@H](O)c1ccc(O)c(O)c1 [Norepinephrine] | -41.6
CC(C)NCC(O)COc1ccc(CC(N)=O)cc1 (centres undefined) [Atenolol] | 2.66

Same assay, conditions: 5 µM; treatment time: 8 days (DIV5-DIV13)

SMILES | myelination
CN1CCN(c2nc3cc(C(F)(F)F)ccc3n3cccc23)CC1 | -20.7
COC(=O)[C@H](c1ccccc1Cl)N1CCc2sccc2C1 [Clopidogrel] | -2.98
CC1=C(/C=C/C(C)=C/C=C/C(C)=C\C(=O)O)C(C)(C)CCC1 [Isotretinoin] | -11.8
CC(=O)OCC(=O)[C@@]12OC3(CCCC3)O[C@@H]1C[C@H]1[C@@H]3CCC4=CC(=O)C=C[C@]4(C)[C@@]3(F)[C@@H](O)C[C@@]12C [Amcinonide] | -42.6
C[C@]12CC[C@@H]3c4ccc(O)cc4CC[C@H]3[C@@H]1CC[C@@H]2O [Estradiol] | -35.3
CC(=O)[C@@]1(O)CC[C@H]2[C@@H]3C[C@H](C)C4=CC(=O)C=C[C@]4(C)[C@@]3(F)[C@@H](O)C[C@@]21C [Fluorometholone] | 2.04
CC1(C)S[C@@H]2[C@H](NC(=O)[C@H](N)c3ccc(O)cc3)C(=O)N2[C@H]1C(=O)O [Amoxicillin] | -33.3
COc1cc(C(=O)NC2CCCNC2)cc(OC)c1OC (centres undefined) [Troxipide] | -5
CC(Cc1ccccc1)(NC(=O)CN)c1ccccc1 (centres undefined) [Remacemide] | -7.33
Cc1cccc(C)c1NC(=O)C1CCCCN1C (centres undefined) [Mepivacaine] | -4.33
Clc1ccc2c(c1)CCc1cccnc1C2=C1CCNCC1 [Desloratadine] | -23.3
CCCc1cc(=O)[nH]c(=S)[nH]1 [Propylthiouracil] | -11.9
COc1cc2nc(N3CCN(C(=O)c4ccco4)CC3)nc(N)c2cc1OC [Prazosin] | 3.87
CN/C(=N\CCSCc1nc[nH]c1C)NC#N [Cimetidine] | -6.66
CC(C)(C(=O)c1cccnc1)c1cccnc1 [Metyrapone] | -9.03
C=C[C@H]1CN2CC[C@H]1C[C@H]2[C@H](O)c1ccnc2ccc(OC)cc12 [Quinine] | -11.3
COc1ccccc1N1CCN(CCCNc2cc(=O)n(C)c(=O)n2C)CC1 [Urapidil] | -23.7
CCn1cc(C(=O)O)c(=O)c2cc(F)c(N3CCN(C)CC3)cc21 [Pefloxacin] | -12.3
N[C@@H](C(=O)N[C@@H]1C(=O)N2C(C(=O)O)=C(CSc3c[nH]nn3)CS[C@H]12)c1ccc(O)cc1 [Cefatrizine] | -4.37
CNS(=O)(=O)Cc1ccc2[nH]cc(CCN(C)C)c2c1 [Sumatriptan] | -5.9
c1ccc2c(c1)CCCC2C1=NCCN1 (centres undefined) [Tyzine] | -2.07
O=C1CC[C@@H](C(=O)N2CSC[C@H]2C(=O)O)N1 [Pidotimod] | -4.26
Nc1c2c(nc3ccccc13)CCCC2 [Tacrine] | -14.9
CCc1nc(N)nc(N)c1-c1ccc(Cl)cc1 [Pyrimethamine] | 655 (active)
NC(N)=Nc1nc(CSCC/C(N)=N/S(N)(=O)=O)cs1 [Famotidine] | -21.2
CCc1cc(C(N)=S)ccn1 [Ethionamide] | 3.35
CN1[C@@H](CC(=O)c2ccccc2)CCC[C@H]1C[C@H](O)c1ccccc1 [Lobeline] | -19.7
O=C(O)CCCc1ccccc1 [4-Phenylbutyric acid] | -8.79
CO/N=C(\C(=O)N[C@@H]1C(=O)N2C(C(=O)O)=C(COC(N)=O)CS[C@H]12)c1ccco1 [Cefuroxime] | -51.7
Cc1onc(-c2ccccc2)c1C(=O)N[C@@H]1C(=O)N2[C@@H]1SC(C)(C)[C@@H]2C(=O)O [Oxacillin] | -10.5
